Experimental data published in PubChem BioAssay (NCI).
Compounds without any hit were thinned out: in the full panel of roughly 79,000, 15% have a hit. Rule as the data show it: active = growth inhibition above about 70%; inactive = the rest.

Columns and labels:
[1] = NCI Yeast Anticancer Drug Screen. Data for the rad50 strain (AID 155);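 also: 0% = growth of vehicle-only cultures of the same strain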; details: S. cerevisiae rad50 strain growth inhibition, hits give high values; at 50.0 µM unless noted
Method in brief: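 A DNA repair-deficient yeast mutant serves as the test organism; compound-induced growth inhibition is calculated against vehicle-treated cells.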

[2] = NCI Yeast Anticancer Drug Screen. Data for the mec2-1 strain (AID 157); details: S. cerevisiae mec2-1 strain, hits give high values; at 50.0 µM unless noted
Method in brief: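 Each compound was tested on mec2-1 yeast, a strain altered in DNA damage repair or cell cycle control. Growth inhibition is reported relative to vehicle.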

[3] = NCI Yeast Anticancer Drug Screen. Data for the sgs1 mgt1 strain (AID 161);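 also: 0% = growth of cultures given vehicle only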; details: S. cerevisiae sgs1 mgt1 strain, hits give high values; at 50.0 µM unless noted
Method in brief: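 Test agents were incubated with a DNA-repair-mutant yeast strain. Growth was then read and compared against vehicle-treated controls.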

[4] = NCI Yeast Anticancer Drug Screen. Data for the cln2 rad14 strain (AID 165);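 also: 0% = growth equal to vehicle treated cultures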; details: S. cerevisiae cln2 rad14 strain, hits give high values; at 50.0 µM unless noted
Method in brief: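 Test compounds were added to cln2 rad14 yeast cultures; inhibition of growth was then determined by comparison with vehicle treatment.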

[5] = NCI Yeast Anticancer Drug Screen. Data for the bub3 strain (AID 167); details: S. cerevisiae bub3 mutant strain, hits give high values; at 50.0 µM unless noted
Method in brief: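 Inhibition values come from growth of compound-treated mutant yeast normalised to vehicle-treated controls.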

[6] = NCI Yeast Anticancer Drug Screen. Data for the mlh1 rad18 strain (AID 175); details: S. cerevisiae mlh1 rad18 strain growth inhibition, hits give high values; at 50.0 µM unless noted
Method in brief: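 Inhibition values reflect reduced growth of mutant yeast versus vehicle-treated controls following compound exposure; the mutations affect DNA damage repair.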

Measured: growth inhibition

O=C1c2ccccc2C(=O)N1/N=[N+](\[O-])c1ccccc1
inactive: [1] 3.55% | [2] 0.3% | [3] 17.2% | [4] 7.3% | [5] 25.3% | [6] 40.8%

O=C1CN(c2cccc(C(F)(F)F)c2)C(=O)CN1/N=C/c1cccnc1
inactive: [1] -28.4% | [2] -5.2% | [3] 10.8% | [4] -4.35% | [5] 27.9% | [6] -8.45%

O=C(NCc1ccccc1)c1n[nH][nH]c1=O
inactive: [1] 3.05% | [2] 5.8% | [3] 12.2% | [4] -8.15% | [5] -3.3% | [6] 20.6%

O=C(Nc1ccc(Cl)cc1Cl)c1cc2nc3ccccc3c(=O)n2c2ccccc12
inactive: [1] 29.6% | [2] 13.6% | [3] 12.1% | [4] 7.7% | [5] 17.3% | [6] 30.6%

ClB1NB(Cl)NB(Cl)N1
inactive: [1] -9.45% | [2] -33.8% | [3] -9.95% | [4] -7% | [5] -11.9% | [6] 3.55%

CC(=O)OC1CC2C3CCc4cc(O)ccc4C3CCC2(C)C1 (stereo unspecified)
inactive: [1] 22.4% | [2] -15.8% | [3] -8% | [4] 6.7% | [5] -0.05% | [6] 3.2%

CN1CC2=C(NC(=S)NC2c2ccc(Cl)cc2)/C(=C/c2ccc(Cl)cc2)C1 (stereo unspecified)
inactive: [1] -7.95% | [2] 4.45% | [3] 7.45% | [4] 14.4% | [5] 29.2% | [6] 4.15%

O=C(Nc1ccccc1Cl)c1cc2cc(N=Nc3ccc(Br)cc3)ccc2oc1=O
inactive: [1] 0.55% | [2] 9.75% | [3] -3.8% | [4] 9.6% | [5] -7.05% | [6] -3.5%

O=[N+]([O-])c1ccc[nH]1
inactive: [1] -6.15% | [2] -9.95% | [3] -4.2% | [4] 15.3% | [5] 3% | [6] 2%

CC(=O)CCC(C)C1CCC2C3CCC4CCCCC4(C)C3CCC12C (stereo unspecified)
inactive: [1] 7.4% | [2] -3.05% | [3] -7.75% | [4] 13.8% | [5] -2.15% | [6] -1.8%

Cn1c(Nc2ccccc2)c(C=Nc2ccccc2)c(=O)n(C)c1=O
inactive: [1] -2.15% | [2] 3.45% | [3] -7.85% | [4] 7.55% | [5] -22.6% | [6] -0.9%

COc1cc2cnc(-c3ccccc3)c(O)c2cc1OC
inactive: [1] 12.3% | [2] -5.25% | [3] 12% | [4] 1.3% | [5] 40.1% | [6] -6.55%

O=C(Cc1csc2ccccc12)NCC1CC1
inactive: [1] -17.4% | [2] -19.1% | [3] -0.45% | [4] 2.45% | [5] 11% | [6] -3.55%

CCC1NC(=O)C1NC(=O)OC (stereo unspecified)
inactive: [1] 23.6% | [2] -1.15% | [3] 22.6% | [4] 0.55% | [5] 12.6% | [6] 22.8%

CCOC(=O)N1CCc2cc(OC)c(OC)cc2C1Cc1ccc(OC)c(OC)c1 (stereo unspecified)
inactive: [1] -2.2% | [2] -8.75% | [3] -7.7% | [4] 12% | [5] 1.95% | [6] -5.5%

COc1cc2cnc3c4cc(OC(C)C)c(OC)cc4ccc3c2cc1OC
inactive: [1] -10% | [2] -15.3% | [3] -20.1% | [4] 5.75% | [5] -5.3% | [6] -29.4%

CCOC(=O)Cc1ccc2ccccc2c1
inactive: [1] 7.3% | [2] -24.1% | [3] -1.95% | [4] 1.2% | [5] 8.05% | [6] 7.5%

O=C(O)/C=C\C(=O)NNC(=O)/C=C\C(=O)O
inactive: [1] 5.55% | [2] -2.8% | [3] -5.05% | [4] -18.9% | [5] 5.45% | [6] -24.4%

Cc1ccc(-c2cc(-c3ccccc3)c(C#N)c(=O)n2C2OC(CO)C(O)C(O)C2O)cc1 (stereo unspecified)
inactive: [1] -6.55% | [2] -0.3% | [3] 2.25% | [4] 28.1% | [5] 8.65% | [6] 2.95%

C(=C/c1ccccc1)/c1ccccc1
inactive: [1] -6.45% | [2] -16.1% | [3] -25.6% | [4] 8.85% | [5] -2.65% | [6] -2.15%

CCCCCCCCC(=O)NCCOC
inactive: [1] 10.9% | [2] 2.8% | [3] 5.8% | [4] -20.8% | [5] -2.95% | [6] 10.6%
